Values joined by “and” are separate entries in the source; they are usually repeats but may differ in a detail not shown here. Equal values may be shown once. Results filed as inconclusive are left out. Unmarked numbers belong to inactive results. Active and inactive are the calls of the source. Calls come from the whole dose curve; as a rule, active = well fitted cell-killing curve with a large enough effect in the repeat runs; inconclusive = weak or mixed curves, or effect the other way; inactive = no such curve, though single readings can be large or run the other way.
Assay: Caspase-3/7 induction in CHO-K1 cells by small molecules, qHTS cell viability counter screen (AID 1346979); note: nearly all actives have a fitted effect of over 35% in size
Conditions: CellTiter-Fluor fluorescence, 17 h; series mostly up to 92.4 µM; activity change, negative = cytotoxicity: at the top concentration
Description: National Center for Advancing Translational Sciences [NCATS]
NIH Chemical Genomics Center [NCGC]
U.S. Environmental Protection Agency [EPA]
National Institutes of Environmental Health Sciences [NIEHS]
National Toxicology Program [NTP]
U.S. Food and Drug Administration [FDA]
Apoptosis is a process of programmed cell death and plays a central role in the development of multicellular organisms. It is a highly regulated process and induces cell death by activating caspases, which are the members of cysteine aspartic acid-specific protease (caspase) family. Caspases involved in apoptosis are classified by their mechanism of action as initiator caspases (caspase-2, -8, -9 and -10) and executioner caspases (caspase-3, -6, and -7). Inhibition of apoptosis results in number of cancers, autoimmune diseases, inflammatory diseases and viral infection. To identify small molecule compounds that induce apoptosis, a homogeneous, luminescent Caspase-Glo 3/7 assay was used. Wild type CHO-K1 cells were used to screen Tox21 libraries for identifying caspase-3/7 activity inducers. Also cytotoxicity of the compounds was tested in parallel by measuring the cell viability using CellTiter-Fluor assay system in the same wells.
Tox21 Assay Protocol Summary:
CHO-K1 cells were dispensed at 1,500 per well in 5uL of culture medium into white solid bottom 1536-well plates (Corning Life Sciences, Corning, NY) using a Multidrop Combi (Thermo Scientific, Waltham, MA) dispenser. The assay plates were incubated at 37 C and 5% CO2 for 5hr, and then 23nL of compounds dissolved in DMSO and positive control were transferred using a Pintool station (Wako, San Diego, CA). The assay plates were incubated at 37C and 5% CO2 for 17hr. For cytotoxicity read, after 16hr incubation at 37C, 1uL CellTiter-Fluor reagent (Promega Corporation, Madison, WI) was added to each well of the assay plates using Flying Reagent Dispenser (FRD, Aurora Discovery, San Diego, CA). After 1hr incubation at 37C and 5% CO2, the fluorescence signal was quantified using a ViewLux plate reader (PerkinElmer, Shelton, CT).
% is set by controls: 0 for no effect and ±100 for the full control effect; potency is the fitted concentration of half-maximal effect.

Row | SMILES | activity change, negative = cytotoxicity | Potency
1 | C=CC(=O)OCC | 9.24% | 
2 | CCNC(=O)NC(=O)/C(C#N)=N/OC | 1.56% | 
3 | COC1CC(=C(c2cccs2)c2cccs2)C[N+](C)(C)C1 (stereo not given) | 1.58% [at 42.5 µM] | 
4 | CCCSP(=S)(OCC)Oc1ccc(SC)cc1 (stereo not given) | 9.74% | 
5 | O=C=NC1CCCCC1 | 2.82% | 
6 | CN1CC[C@]23c4c5ccc(O)c4O[C@H]2[C@@H](O)C=C[C@H]3[C@H]1C5 | -7.42% | 
7 | Cc1ccc(N)c(C)c1 |  | inactive
8 | FC(F)OC(F)(F)C(F)Cl (stereo not given) | 0.077% | 
9 | O=[N+]([O-])/C=C/c1ccccc1 |  | 6.97 µM (active) and 12.2 µM (active)
10 | CCCCCl | -7.75% | 
11 | C[C@H]1[C@@H]2Cc3ccc(O)cc3[C@@]1(C)CCN2C | -0.893% [at 240 µM] | 
12 | CCCCCCCCCCCC[N+](C)(C)CCOc1ccccc1 |  | 43.3 µM (active)
13 | C1CS1 | 10.6% | 
14 | CCCBr | 10.3% | 
15 | CN1CC[C@]23c4c5ccc(O)c4O[C@H]2[C@@H](O)CC[C@H]3[C@H]1C5 | -1.21% | 
16 | O=C(O)C(O)C(O)C(=O)O (stereo not given) | 3.06% | 
17 | C=CC(C)(CCC=C(C)C)OC(=O)c1ccccc1N (stereo not given) | 8.14% | 
18 | C=CCOCC1CO1 (stereo not given) | 3.93% | 
19 | O=C([O-])c1ccccn1.O=C([O-])c1ccccn1.O=C([O-])c1ccccn1.[Cr+3] | -1.42% | 
20 | Nc1cc(Cl)cc(C(=O)O)c1Cl |  | inactive

Row | SMILES | activity change, negative = cytotoxicity | Potency
21 | C[C@H](N)[C@H](O)c1ccc(O)c(O)c1 | -10.5% [at 42.5 µM] | 
22 | O=C(NC(=O)c1cc(F)c(F)cc1Cl)Nc1cc(F)ccc1N1CCC(C(=O)O)CC1 | 1.77% [at 42.5 µM] | 
23 | CC(C)CCCCCCCOC(=O)c1ccccc1C(=O)OCCCCCCCC(C)C | 8.52% | 
24 | O=C(O)C(Cl)(Cl)Br | 9.81% | 
25 | O=S(=O)(c1ccccc1)c1ccccc1 | 9.86% | 
26 | CC(C)CCON=O | 11% | 
27 | OCCCl | 3.68% | 
28 | c1ccc2sc(SNC3CCCCC3)nc2c1 |  | inactive
29 | c1ccc2c(c1)sc1ccccc12 |  | inactive
30 | Clc1ccc(Cl)c(Cl)c1 |  | inactive
31 | CC[N+]1(C)CCCC(OC(=O)C(O)(c2ccccc2)c2ccccc2)C1 (stereo not given) | 1.7% [at 42.5 µM] | 
32 | C[N+]1(CCC(C(N)=O)(c2ccccc2)c2ccccc2)CCCCC1 | 7.68% [at 42.5 µM] | 
33 | Cc1cnc(C2=NC(C)(C(C)C)C(=O)N2)c(C(=O)O)c1 (stereo not given) | 2.05% | 
34 | CC(O)CN1CCN(CC(=O)[O-])CCN(CC(=O)[O-])CCN(CC(=O)[O-])CC1.[Gd+3] (stereo not given) | 1.09% [at 42.5 µM] | 
35 | CCOc1cccc(C2(N3CCN(c4ccccc4)CC3)CCC(C)CC2)c1 (stereo not given) | 3.04% | 
36 | CCC1(CCC(C)C)C(=O)NC(=O)NC1=O | 10.2% | 
37 | CC(CC(C(N)=O)(c1ccccc1)c1ccccc1)N(C)C (stereo not given) | -0.84% [at 42.5 µM] | 
38 | Clc1ccccc1 |  | 9.55 µM (active)
39 | O=CC=O | -0.396% | 
40 | CC(Cl)C(=O)O (stereo not given) | 0.384% | 
